Shn3 3UTR inh = reduction of Shn3 3'UTR firefly luciferase signal, primary screen, Schnurri-3 inhibitor project, cell-based, Clone20 osteoblasts, set 2; inhibition, % at 12.5 µM; 0.52% of 360,000 active; Clone20 osteoblast Shn3 3'UTR firefly luciferase, 24 h;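 active = mean inhibition of at least 75% with every replicate also reaching 75%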
LMP1 NFkB inh = EBV LMP1-driven NF-kappaB luciferase reporter inhibitors, primary screen, cell-based, luminescence, single point; LMP1-induced NF-kappaB luciferase reporter cells; AID 504558, 2011; inhibition, % at 12.5 µM; 0.69% of 350,000 active; in the data active = inhibition above about 41%
TWEAK Fn14 block = inhibitors of TWEAK-Fn14 signaling, primary screen, luciferase reporter cells, uHTS; AID 1159606, 2016; inhibition, % at 10 µM; 2% of 360,000 active; TWEAK-stimulated Fn14 reporter cells, luciferase luminescence, 8 h; in the data active = inhibition above about 50%
Peg3 prom inh = Peg3 promoter-driven luciferase inhibitors, primary screen, cell-based, HeLa, luciferase luminescence; HeLa PEG-Prom luciferase reporter, overnight; inhibition, % at 20 µM; 1.7% of 360,000 active; AID 588405, 2011;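 active = inhibition of at least 50% at 20 µM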
MITF TRPM1 inh = inhibitors of MITF-dependent TRPM1 promoter reporter, primary screen, cell-based, SK-MEL-5, single point, luciferase. SK-MEL-5 TRPM1 promoter luciferase, 24 h. 0.83% of 330,000 active. inhibition, % at 12.5 µM;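 active = mean inhibition across replicates of 60% or more, whatever share of single replicates reaches that level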
TROY NFkB inh = inhibitors of TROY-driven NF-kB signaling, primary screen, Q293 LMP1-TROYcd cells, NF-kB luciferase, uHTS; Q293 LMP1-TROYcd NF-kB luciferase reporter, 4 h; inhibition, % at 10 µM; 0.98% of 360,000 active; AID 1347056, 2019;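 active = compounds whose plate-normalised and pattern-corrected inhibition of the luciferase reporter signal at the single screening dose is 50% or more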
Large screens that a line does not name were inactive. Rows were chosen to be rich in hits. Some 4.1% of all compounds tested hit in one or more screens of this group.

Cc1ccc(C(=O)O/N=C(\N)c2ccccn2)c(Cl)c1	LMP1 NFkB inh 83, TWEAK Fn14 block 105, Peg3 prom inh 103, TROY NFkB inh 86 (no result: MITF TRPM1 inh)
O=C1c2ccccc2[C@@H]2C[C@@H](O)[C@H](Nc3cccc(Cl)n3)CCN12	none
O=C1/C(=C/N(C(=O)c2ccco2)c2ccc(Br)cc2)Sc2ccccc21	TWEAK Fn14 block 87, TROY NFkB inh 65
O=c1[nH]c2ccc(Cl)cc2c(-c2ccccc2)c1SC(=S)N1CCOCC1	none
Cc1ccc(-n2cc(C(=O)c3cc(Cl)ccc3O)cc(C#N)c2=O)cc1	none
Cc1cc(N=Cc2c(O)ccc3ccccc23)no1	none
O=C(Nc1cccc(O)c1)c1noc2c1CCCCC2	TWEAK Fn14 block 81, TROY NFkB inh 59
CS(=O)(=O)N(CCc1ccccc1)CC(=O)NCc1ccco1	TWEAK Fn14 block 82 (no result: TROY NFkB inh)
O=c1c(Sc2ccccc2)c(C(F)(F)F)[nH]n1-c1ccccc1	TROY NFkB inh 53
c1ccc(CNc2ccc(N3CCOCC3)cc2)cc1	TROY NFkB inh 65.0
CCCCNC(=O)c1ccc(NC(=O)CC2SC(N3CCCC3)=NC2=O)cc1 (centres undefined)	none
Cc1ccc(CNC(=O)COC(=O)CCOc2ccc(C)cc2)cc1	none
COc1cc(/C=N/N=C(N)N)ccc1OCc1ccc(Cl)cc1	TWEAK Fn14 block 81, Peg3 prom inh 103, MITF TRPM1 inh 89, TROY NFkB inh 62
CCCCc1ccc(C2C3=C(CC(C)(C)CC3=O)NC3=C2C(=O)c2ccccc23)cc1 (centres undefined)	TWEAK Fn14 block 57.2
CCn1c2ccccc2c2cc(/C=N/NC(=O)c3cc(O)cc(O)c3)ccc21	LMP1 NFkB inh 66.4
O=C(CN1C2CCCC1CC(NC(=O)c1ccccc1)C2)Nc1ccccc1C(F)(F)F (centres undefined)	TROY NFkB inh 50.8
COc1ccc(-c2cc(C(=O)Nc3c(C)n(C)n(-c4ccccc4)c3=O)c3ccccc3n2)cc1	none
COc1ccc(CNc2nnnn2C)c(OC)c1	none
Clc1ccc(-n2nnc(-c3nccs3)n2)cc1Cl	none
CC1=NCC(C)c2c1[nH]c1ccccc21 (centres undefined)	TROY NFkB inh 75
c1ccc(-c2cc3nc(NCc4cccs4)nc(NCc4ccc5occc5c4)c3s2)cc1	Peg3 prom inh 64 (no result: LMP1 NFkB inh, MITF TRPM1 inh)
CCCCOc1ccc(Cl)cc1Nc1nc(NCCO)nc(N2CCCC2)n1	none
CCN1CCCC1CNC(=O)c1ccc2c(c1)NC(=O)/C(=C\c1ccc(OC)c(OC)c1)S2 (centres undefined)	MITF TRPM1 inh 87.4
COc1ccc(N(C(=O)c2snc(C(N)=O)c2N)C(C(=O)NCC2CCCO2)c2ccc(C)o2)cc1OC (centres undefined)	none
NC(Cc1ccc(C(F)(F)F)cc1)c1csc(Nc2cnccn2)n1 (centres undefined)	none (no result: LMP1 NFkB inh, MITF TRPM1 inh)
COCCCN1C(=O)c2ccc(C(=O)N3CCN(c4ccccc4OC)CC3)cc2C1=O	none
Cc1ccccc1NCC(=O)N/N=C/C(Br)=C/c1ccccc1	TWEAK Fn14 block 58
C[C@@H]1CN([C@@H](C)CO)S(=O)(=O)c2ccc(Br)cc2O[C@H]1CN(C)Cc1ccccn1	none (no result: MITF TRPM1 inh)
Cc1ccc(OCCN2CCN(c3ncnc4sc(C)c(C)c34)CC2)cc1	TWEAK Fn14 block 50.4
Cc1csc2ncnc(N3CCN(C(=S)Nc4ccc(C(F)(F)F)cc4)CC3)c12	TWEAK Fn14 block 51
COc1ccc(S(=O)(=O)N2CCN(C(=O)NCc3ccc(OC)c(OC)c3)CC2)cc1	none
Cc1ccc(NS(=O)(=O)c2ccc(OCC(=O)NCc3ccccn3)cc2)cc1	none
CCOC(=O)C1CCCN(c2ncnc3c2cnn3-c2cccc(C)c2)C1 (centres undefined)	none
O=Cc1cn(-c2ccccc2)nc1-c1ccc(F)cc1	none
COc1cccc(-c2ccc3ncnc(NCc4cc(C)cs4)c3c2)c1	TWEAK Fn14 block 77
Cn1c(/C=C/c2cccc([N+](=O)[O-])c2)c([N+](=O)[O-])c(=O)n(C)c1=O	TWEAK Fn14 block 57
N#CCCn1cc(C(=O)Nc2ccccn2)c(-c2ccccc2)n1	LMP1 NFkB inh 69.2
O=C(O)C1CCN(S(=O)(=O)c2ccc(N3CCCC3C(=O)O)c([N+](=O)[O-])c2)CC1 (centres undefined)	none
CN(CC(=O)N1CCN(c2ccccn2)CC1)S(=O)(=O)c1ccc(Br)cc1	TWEAK Fn14 block 92 (no result: TROY NFkB inh)
CC(=O)c1ccc(Nc2nc(C(N)Cc3ccc(C(F)(F)F)cc3)cs2)cc1 (centres undefined)	none (no result: LMP1 NFkB inh, MITF TRPM1 inh)
O=C(CSc1nccc(=O)[nH]1)Nc1ccc2ccccc2c1	none
CN1CCN(CC(=O)c2cc(C(C)(C)C)c(O)c(C(C)(C)C)c2)CC1	LMP1 NFkB inh 86
Cc1nc2ncccn2c1-c1csc(Nc2ccccc2)n1	LMP1 NFkB inh 40.5
O=C(NCc1ccco1)/C(=C\C=C\c1ccccc1)NC(=O)c1ccccc1Br	TROY NFkB inh 70
Cc1cccc(C(=S)N2CCOCC2)n1	none
O=C(Nc1ccncc1)c1c(Cl)cccc1Cl	TWEAK Fn14 block 54.8
O=C(CCn1c2c(c3ccccc31)CCCC2)NNC(=O)c1cccc([N+](=O)[O-])c1	none
S=C(NCc1ccccc1)NCc1ccccc1Cl	none
Cc1ccc(-n2ncc3c(SCC(N)=O)ncnc32)cc1C	none
CCOC(=O)NCc1ccccc1	LMP1 NFkB inh 84
C=CCn1c(C)cc(C(=O)CN2C(=O)NC3(CCCc4ccccc43)C2=O)c1C (centres undefined)	none
COc1cc(C(=O)Nc2nc(-c3cccs3)cs2)cc(OC)c1OC	TWEAK Fn14 block 56
CN1CCN(S(=O)(=O)c2ccccc2)C(c2ccccc2)C1 (centres undefined)	none
O=C(O)C(NS(=O)(=O)c1ccc(F)cc1)c1ccccc1 (centres undefined)	TWEAK Fn14 block 90
O=C(Nn1c(SCc2cccc([N+](=O)[O-])c2)nc2ccccc2c1=O)c1ccccc1	none
CCOC(=O)c1c(C)nn(-c2ccc(NC(=O)/C=C/C(=O)O)cc2)c1C	TWEAK Fn14 block 61 (no result: Shn3 3UTR inh)
CCOC(=O)c1c(N)sc(C(=O)Nc2ccc3c(c2)OCO3)c1C	TWEAK Fn14 block 79
COc1cccc(-c2ccc3ncnc(NCc4ccc5c(c4)OCO5)c3c2)c1	TWEAK Fn14 block 80
N=C(N)SCP(=O)(c1ccccc1)c1ccccc1	LMP1 NFkB inh 54
